Assay results from PubChem BioAssay (Tox21).
Records with an inconclusive call do not appear. Activity calls are given as the source filed them. Unless noted, the call rests on the fitted dose curve; in most records, active means well fitted curve in the direction sought with a large enough effect in the repeat runs; inconclusive means weak or mixed curves; inactive means no such curve, though single readings can be large; an effect the other way counts as inactive or inconclusive.

Experiments:
[1] = molecular target: Aryl hydrocarbon receptor (Homo sapiens) (UniProt P35869); assay: qHTS assay to identify small molecule that activate the aryl hydrocarbon receptor (AhR) signaling pathway (AID 743085);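 further: HG2L7.5c1 human HepG2 liver cells with stably integrated DRE-driven firefly reporter; series mostly up to about 70 µM; nearly all actives have a fitted effect of over 15% in size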
Outline: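 AhR agonist activity is inferred from enhanced light output of a DRE-controlled firefly luciferase reporter in HepG2 cells, measured with ONE-Glo following 24 h treatment at 37C.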

[2] = qHTS assay to identify small molecule that activate the aryl hydrocarbon receptor (AhR) signaling pathway - cell viability counter screen (AID 743086);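 further: HepG2 liver cells carrying the AhR DRE luciferase reporter; series mostly up to about 70 µM; nearly all actives have a fitted effect of over 45% in size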
Outline: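 HepG2-AhR-luc (HG2L7.5c1) cells, 4000/well, were preincubated 5 h at 37C, exposed to compound in qHTS format for 24 hr at 37C, then given CellTiter-Fluor for 30 min; viability was read as fluorescence in the reporter wells.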

[3] = molecular target: Peroxisome proliferator-activated receptor gamma (Homo sapiens) (UniProt P37231); assay: qHTS assay to identify small molecule agonists of the peroxisome proliferator-activated receptor gamma (PPARg) signaling pathway (AID 743094; active means well fitted activation curve with a large enough effect in the signal ratio in the repeat runs, not every such curve was filed as active; the % refers to the signal ratio)
Outline: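 Beta-lactamase FRET fluorescence was the read-out after a 1 h room-temperature substrate step, following 17 h compound treatment at 37C of HEK293H cells expressing a UAS-driven bla reporter responsive to PPARg.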

[4] = qHTS assay to identify small molecule antagonists of the peroxisome proliferator-activated receptor gamma (PPARg) signaling pathway - cell viability counter screen (AID 743194); further: nearly all actives have a fitted effect of over 55% in size
Outline: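 PPARg-UAS-bla HEK293H cells were plated, rested 5 h at 37 C, then treated with compounds plus rosiglitazone (50 nM final) for 17 h at 37 C; viability was then read by CellTiter-Glo luminescence after 30 min at room temperature.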

[5] = qHTS assay for small molecule agonists of the antioxidant response element (ARE) signaling pathway (AID 743202; active means well fitted activation curve with a large enough effect in the signal ratio in the repeat runs, not every such curve was filed as active; the % refers to the signal ratio)
Outline: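 Compounds delivered in DMSO to ARE-bla HepG2 cells (2,000 cells/well, pre-incubated 5 h) and left 16 h at 37 C. LiveBLAzer B/G FRET substrate then added for 2 h at RT before fluorescence reading.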

[6] = qHTS assay for small molecule agonists of the antioxidant response element (ARE) signaling pathway - cell viability counter screen (AID 743203; calls by dose curve; further: nearly all actives have a fitted effect of over 55% in size)
Outline: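 HepG2 cells carrying ARE-driven beta-lactamase; 2,000 cells/well; 5 hrs plating; compound pinned from DMSO; 16 hrs 37C/5% CO2; CellTiter-Glo added; 30 min RT; luminescence.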

[7] = qHTS assay for small molecule activators of the heat shock response signaling pathway - cell viability counter screen (AID 743209); further: nearly all actives have a fitted effect of over 50% in size
Outline: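 Luminescence from CellTiter-Glo, added after the beta-lactamase FRET read, gave the viability signal. Cells were HSE-bla HeLa treated with DMSO-dissolved compounds for 5 h at 37 C following overnight plating.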

[8] = qHTS assay for small molecule activators of the heat shock response signaling pathway (AID 743210; active means well fitted activation curve with a large enough effect in the signal ratio in the repeat runs, with a control signal flat, not every such curve was filed as active; the % refers to the signal ratio;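 further: HeLa cells with beta-lactamase reporter driven by heat shock elements; series mostly up to about 63 µM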)
Outline: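 Reporter gene assay: HeLa cells stably bearing an HSE-bla construct, compound treatment 5 h at 37 C, LiveBLAzer substrate 2.5 h at RT, fluorescence intensity.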

[9] = qHTS assay to identify small molecule agonists of the peroxisome proliferator-activated receptor delta (PPARd) signaling pathway - cell viability counter screen (AID 743211); further: nearly all actives have a fitted effect of over 55% in size
Outline: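 qHTS cell viability: PPARd-bla HEK293H; 17 h cpd, 37C; CellTiter-Glo, luminescence at 30 min RT.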

[10] = molecular target: Peroxisome proliferator-activated receptor gamma (Homo sapiens) (UniProt P37231); assay: qHTS assay to identify small molecule antagonists of the peroxisome proliferator-activated receptor gamma (PPARg) signaling pathway (AID 743191; calls by dose curve; further: series mostly up to about 63 µM; nearly all actives have a fitted effect of over 30% in size)
Outline: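 GeneBLAzer PPARg UAS-bla HEK293H cells carrying a UAS-driven beta-lactamase reporter were plated at 3000 cells/well, preincubated 5 h at 37C, then given compound for 17 h at 37C; LiveBLAzer B/G FRET substrate was read after 1 h at room temperature.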
On the % scale 0 is the no-effect control and ±100 the full control effect.

Sequence of Peroxisome proliferator-activated receptor gamma (Homo sapiens) (P37231 whole entry, looked up): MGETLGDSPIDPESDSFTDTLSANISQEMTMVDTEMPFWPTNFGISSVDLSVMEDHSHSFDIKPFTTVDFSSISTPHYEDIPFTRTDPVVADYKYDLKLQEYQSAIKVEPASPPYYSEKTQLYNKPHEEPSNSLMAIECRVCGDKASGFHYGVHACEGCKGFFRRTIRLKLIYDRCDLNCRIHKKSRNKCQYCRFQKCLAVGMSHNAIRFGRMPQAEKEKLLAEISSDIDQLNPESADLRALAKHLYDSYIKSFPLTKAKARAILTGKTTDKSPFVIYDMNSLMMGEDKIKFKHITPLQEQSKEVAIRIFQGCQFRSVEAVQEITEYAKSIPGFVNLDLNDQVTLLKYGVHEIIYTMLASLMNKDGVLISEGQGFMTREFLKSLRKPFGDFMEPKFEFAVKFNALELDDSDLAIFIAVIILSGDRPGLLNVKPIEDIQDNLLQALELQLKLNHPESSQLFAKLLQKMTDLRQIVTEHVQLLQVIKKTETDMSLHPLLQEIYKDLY
Sequence of Aryl hydrocarbon receptor (Homo sapiens) (P35869 whole entry, looked up): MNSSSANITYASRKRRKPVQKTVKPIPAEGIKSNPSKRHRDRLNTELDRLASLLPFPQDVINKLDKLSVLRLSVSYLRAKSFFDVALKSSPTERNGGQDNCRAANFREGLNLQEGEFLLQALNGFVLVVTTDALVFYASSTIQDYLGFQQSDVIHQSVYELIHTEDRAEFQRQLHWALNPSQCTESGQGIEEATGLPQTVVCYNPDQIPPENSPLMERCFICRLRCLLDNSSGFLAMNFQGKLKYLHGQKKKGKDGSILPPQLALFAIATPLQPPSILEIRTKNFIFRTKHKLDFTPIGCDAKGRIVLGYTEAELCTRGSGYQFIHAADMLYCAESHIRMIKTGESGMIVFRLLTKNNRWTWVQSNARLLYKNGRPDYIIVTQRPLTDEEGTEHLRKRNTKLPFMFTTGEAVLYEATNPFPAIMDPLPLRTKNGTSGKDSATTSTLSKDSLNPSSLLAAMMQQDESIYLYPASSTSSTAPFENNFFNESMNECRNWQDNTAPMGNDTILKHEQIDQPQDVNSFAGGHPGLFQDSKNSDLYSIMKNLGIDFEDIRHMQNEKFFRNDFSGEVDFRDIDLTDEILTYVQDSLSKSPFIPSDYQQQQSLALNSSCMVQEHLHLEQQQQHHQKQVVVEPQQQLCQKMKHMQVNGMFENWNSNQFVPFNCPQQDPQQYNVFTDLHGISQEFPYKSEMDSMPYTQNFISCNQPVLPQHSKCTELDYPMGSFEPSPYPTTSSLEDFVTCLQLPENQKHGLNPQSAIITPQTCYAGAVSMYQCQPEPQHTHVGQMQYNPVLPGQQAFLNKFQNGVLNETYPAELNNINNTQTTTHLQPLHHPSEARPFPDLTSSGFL

CC(=O)OC(C(=O)c1ccccc1)c1ccccc1 (stereo not drawn)
inactive: Potency [1] | Potency [2] | outcome [3] | outcome [4] | Potency [5] | outcome [6] | outcome [7] | outcome [8] | outcome [9]

C=C(C)[C@@H]1CC[C@@H](C)C[C@@H]1O
inactive: Potency [1] | Potency [2] | outcome [3] | outcome [4] | Potency [5] | outcome [6] | outcome [7] | outcome [8] | outcome [9]

CC1=CC[C@H](CC=O)C1(C)C
inactive: Potency [1] | Potency [2] | outcome [3] | outcome [4] | Potency [5] | outcome [6] | outcome [7] | outcome [8] | outcome [9]

C=CCCCCCCCCCCC
inactive: activation [1] -0.125% [at 8.47 µM] | viability change, negative = cytotoxic [2] 0.7% [at 8.47 µM] | activation [3] -4.62% [at 7.08 µM] | activity change, negative = cytotoxicity [4] 13.8% [at 5.95 µM] | viability change, negative = cytotoxic [6] 9.33% [at 8.36 µM] | activity change, negative = cytotoxicity [7] -3.82% [at 5.95 µM] | activation [8] -0.0554% [at 5.95 µM] | activity change, negative = cytotoxicity [9] -1.9% [at 5.95 µM]

Cn1c(=O)c2c(ncn2CC2OCCO2)n(C)c1=O
inactive: Potency [1] | Potency [2] | outcome [3] | outcome [4] | Potency [5] | outcome [6] | outcome [8] | outcome [9]

CC(Cl)COP(=O)(OCC(C)Cl)OCC(C)Cl (stereo not drawn)
inactive: Potency [1] | Potency [2] | outcome [3] | outcome [4] | Potency [5] | outcome [6] | outcome [8] | outcome [9]

Cc1ncc([N+](=O)[O-])n1CC(O)CCl (stereo not drawn)
inactive: Potency [1] | Potency [2] | outcome [3] | outcome [4] | Potency [5] | outcome [9]

CCN(Cc1cccc(S(=O)(=O)O)c1)c1ccccc1
inactive: Potency [1] | Potency [2] | outcome [3] | outcome [4] | Potency [5] | outcome [7] | outcome [9]

CC(=O)OCC(=O)[C@@]1(O)[C@H](OC(C)=O)C[C@H]2[C@@H]3CCC4=CC(=O)C=C[C@]4(C)[C@@]3(F)[C@@H](O)C[C@@]21C
inactive: Potency [1] | Potency [2] | outcome [3] | outcome [4] | Potency [5] | outcome [7] | outcome [9]

CC(C)CCCCCCOC(=O)C1CCCCC1C(=O)OCCCCCCC(C)C (stereo not drawn)
inactive: Potency [1] | Potency [2] | outcome [3] | outcome [4] | Potency [5] | outcome [7] | outcome [9]

CN[C@@H]1[C@@H](O)[C@@H](O[C@@H]2[C@H](O)[C@H](O[C@H]3OC(CN)=CC[C@H]3N)[C@@H](N)C[C@H]2N)OCC1(C)O (stereo partly drawn)
inactive: Potency [1] | Potency [2] | outcome [3] | outcome [4] | Potency [5] | outcome [6] | outcome [8] | outcome [9]

C[N+](C)(C)CC(O)CCl (stereo not drawn)
inactive: Potency [1] | Potency [2] | outcome [3] | outcome [4] | Potency [5] | outcome [6] | outcome [7] | outcome [9]

CC(=O)OC(C)c1ccccc1 (stereo not drawn)
inactive: Potency [1] | Potency [2] | outcome [3] | outcome [4] | Potency [5] | outcome [6] | outcome [7] | outcome [9]

CCC(C)(C)C1CCC(=O)CC1
inactive: Potency [1] | Potency [2] | outcome [3] | outcome [4] | Potency [5] | outcome [6] | outcome [8] | outcome [9]

C=CCOC(=O)c1ccc(C(=O)OCC=C)c(C(=O)OCC=C)c1
inactive: Potency [1] | Potency [2] | outcome [3] | outcome [4] | Potency [5] | outcome [7] | outcome [8] | outcome [9]

CC(C)CCCC(C)CC=O (stereo not drawn)
inactive: Potency [1] | Potency [2] | outcome [3] | outcome [4] | Potency [5] | outcome [6] | outcome [7] | outcome [8] | outcome [9]

C[C@H]1O[C@H](O[C@H]2[C@H](O)[C@@H](O)[C@@H](O[C@H]3[C@H](O)[C@@H](O)[C@H](O)O[C@@H]3CO)O[C@@H]2CO)[C@H](O)[C@@H](O)[C@@H]1N[C@H]1C=C(CO)[C@@H](O)[C@H](O)[C@H]1O
inactive: Potency [1] | Potency [2] | outcome [3] | outcome [4] | Potency [5] | outcome [6] | outcome [8] | outcome [9]

CCOC(=O)C(C)(C)C
inactive: Potency [1] | Potency [2] | outcome [3] | outcome [4] | Potency [5] | outcome [6] | outcome [8] | outcome [9]

C[CH2][Ge]([Cl])([CH2]C)[CH2]C
inactive: Potency [1] | Potency [2] | outcome [3] | outcome [4] | Potency [5] | outcome [6] | outcome [7] | outcome [9]

Nc1ccnc(=O)[nH]1
inactive: Potency [1] | Potency [2] | outcome [3] | outcome [4] | Potency [5] | outcome [6] | outcome [7] | outcome [8] | outcome [9]

CCCCOC(=O)C(C)OC(=O)CCC (stereo not drawn)
inactive: Potency [1] | Potency [2] | outcome [3] | outcome [4] | Potency [5] | outcome [7] | outcome [9]

CCCCC(C)C(=O)O (stereo not drawn)
inactive: Potency [1] | Potency [2] | outcome [3] | outcome [4] | Potency [5] | outcome [9]

CC(C)SCc1ccco1
inactive: Potency [1] | Potency [2] | outcome [3] | outcome [4] | Potency [5] | outcome [6] | outcome [7] | outcome [8] | outcome [9]

C=C(C)C(=O)OC
inactive: Potency [1] | Potency [2] | outcome [3] | outcome [4] | Potency [5] | outcome [6] | outcome [7] | outcome [9]

O=C(O)/C=C/c1ccccc1
inactive: Potency [1] | Potency [2] | outcome [3] | outcome [4] | Potency [5] | outcome [7] | outcome [9]

Nc1ccc(S(=O)(=O)Nc2ccccn2)cc1
inactive: Potency [1] | Potency [2] | outcome [3] | outcome [4] | Potency [5] | outcome [6] | outcome [7] | outcome [9]

C=CC(C)(O)CC/C=C(\C)CC (stereo not drawn)
inactive: Potency [1] | Potency [2] | outcome [3] | outcome [4] | Potency [5] | outcome [6] | outcome [8] | outcome [9]

O=S1(=O)CCCC1
inactive: Potency [1] | Potency [2] | outcome [3] | outcome [4] | Potency [5] | outcome [6] | outcome [8] | outcome [9]

O=c1[nH]c(=O)c2[nH]c(=O)[nH]c2[nH]1
inactive: Potency [1] | Potency [2] | outcome [3] | activity change, negative = cytotoxicity [4] -35.1% [at 13.2 µM] | activation [5] 2.83% [at 8.36 µM] | viability change, negative = cytotoxic [6] 8.26% [at 8.36 µM] | activity change, negative = cytotoxicity [7] -0.886% [at 13.2 µM] | activation [8] -0.669% [at 13.2 µM] | activity change, negative = cytotoxicity [9] 7.12% [at 13.2 µM]

Cc1cccc(Nc2ccncc2S(=O)(=O)NC(=O)NC(C)C)c1
inactive: Potency [1] | Potency [2] | Potency [10] | outcome [4] | Potency [5] | outcome [6] | outcome [7] | outcome [8] | outcome [9]

O=C1NC2NC(=O)NC2N1 (stereo not drawn)
inactive: Potency [1] | Potency [2] | Potency [10] | outcome [4] | Potency [5] | outcome [6] | outcome [7] | outcome [8] | outcome [9]

CC(C)(c1ccc(Oc2ccc3c(c2)C(=O)OC3=O)cc1)c1ccc(Oc2ccc3c(c2)C(=O)OC3=O)cc1
inactive: Potency [1] | Potency [2] | outcome [4] | Potency [5] | outcome [6] | outcome [7] | outcome [8] | outcome [9]

CCC1Nc2cc(Cl)c(S(N)(=O)=O)cc2S(=O)(=O)N1 (stereo not drawn)
inactive: Potency [1] | Potency [2] | outcome [4] | Potency [5] | outcome [6]

NS(=O)(=O)c1ccc(Cl)c(S(N)(=O)=O)c1
inactive: Potency [1] | Potency [2] | outcome [3] | outcome [4] | outcome [6] | outcome [7] | outcome [9]

CCCCOC(=O)[C@@H](C)Oc1ccc(Oc2ccc(C(F)(F)F)cn2)cc1
inactive: Potency [1] | Potency [2] | outcome [3] | outcome [4] | outcome [6] | outcome [7] | outcome [9]

Cc1nc(C)nc(N2C[C@@H](C)N(c3ccnc([C@@H](C)O)n3)[C@@H](C)C2)n1
inactive: Potency [1] | Potency [2] | Potency [10] | outcome [4] | outcome [6] | outcome [7] | outcome [8] | outcome [9]
